# Measurements published in paper PMC11062922 (Nature Chemical Biology, 2023).
# Read-outs that look alike come from different tables or passages of the source.
# Assays:
# Design in all cases: species or system human, MV4-11 + K-562 + COLO205 + SK-N-BE2 + OVCAR-8
# CDK7 = details: read-out: apparent Kd; compound concentrations: 100 nM and 1000 nM (sheet 'Samples'), CATDS: 1.0726954600141701E-2; n = 1
# CDKL5 = details: read-out: apparent Kd, n = 1
# ERCC2 = details: read-out: apparent Kd; compound concentrations: 100 nM and 1000 nM (sheet 'Samples'), CATDS: 1.0235233347988201E-2; n = 1
# FLT3 = details: read-out: apparent Kd, n = 1
# LATS1 = details: read-out: apparent Kd, n = 1
# MARK4 = details: read-out: apparent Kd, n = 1
# MYLK3 = details: read-out: apparent Kd, n = 1
# PRKAA1 = details: read-out: apparent Kd, compound concentrations: 100 nM and 1000 nM (sheet 'Samples'), n = 1
# PRKCD = details: read-out: apparent Kd, compound concentrations: 100 nM and 1000 nM (sheet 'Samples'), n = 1
# PRKD2 = details: read-out: apparent Kd, n = 1
# PRKD3 = details: read-out: apparent Kd, n = 1
# RPS6KA6 = details: read-out: apparent Kd, compound concentrations: 100 nM and 1000 nM (sheet 'Samples'), n = 1
# DYRK1A = details: read-out: apparent Kd, compound concentrations: 100 nM and 1000 nM (sheet 'Samples'), n = 1
# PLK4 = details: read-out: apparent Kd, n = 1
# PRKCQ = details: read-out: apparent Kd; compound concentrations: 100 nM and 1000 nM (sheet 'Samples'), CATDS: 2.6170878676828799E-2; n = 1
# PTK2B = details: read-out: apparent Kd; compound concentrations: 100 nM and 1000 nM (sheet 'Samples'), CATDS: 0.14676588130533899; n = 1
# PTK2 = details: read-out: apparent Kd, compound concentrations: 100 nM and 1000 nM (sheet 'Samples'), n = 1
# STK10 = details: read-out: apparent Kd; compound concentrations: 100 nM and 1000 nM (sheet 'Samples'), CATDS: 1.4244346039845699E-2; n = 1
# [1] = compound concentrations:100 nM and 1000 nM (sheet 'Samples')
compound,measurement,setting,value
COc1cc[nH]c1/C=C1\C(=O)Nc2ccc(F)c(C#CC3(O)CCNCC3)c21.Cl [RO0282986-001],potency estimated from few doses,CDK7,1020 nM
same,potency estimated from few doses,"CDKL5; compound concentrations: 100 nM and 1000 nM (sheet 'Samples'), CATDS: 0.34989836845243499",2.99 nM
same,potency estimated from few doses,ERCC2,1210 nM
same,potency estimated from few doses,"FLT3; compound concentrations: 100 nM and 1000 nM (sheet 'Samples'), CATDS: 4.9574860121956603E-2",43.6 nM
same,potency estimated from few doses,"LATS1; compound concentrations: 100 nM and 1000 nM (sheet 'Samples'), CATDS: 3.7276023026690398E-2",68.4 nM
same,potency estimated from few doses,"MARK4; compound concentrations: 100 nM and 1000 nM (sheet 'Samples'), CATDS: 1.45077611109678E-2",429 nM
same,potency estimated from few doses,"MYLK3; compound concentrations: 100 nM and 1000 nM (sheet 'Samples'), CATDS: 1.54633184822493E-2",368 nM
same,potency estimated from few doses,PRKAA1; CATDS: 1.18517634082691E-2,741 nM
same,potency estimated from few doses,PRKCD; CATDS: 1.2203659987841E-2,680 nM
same,potency estimated from few doses,"PRKD2; compound concentrations: 100 nM and 1000 nM (sheet 'Samples'), CATDS: 2.5801010504162801E-2",129 nM
same,potency estimated from few doses,"PRKD3; compound concentrations: 100 nM and 1000 nM (sheet 'Samples'), CATDS: 3.6312689079161402E-2",71.4 nM
same,potency estimated from few doses,RPS6KA6; CATDS: 1.2829138267775601E-2,590 nM
CCn1c(-c2cccnc2O)nc2cnccc21 [SB-736715],potency estimated from few doses,DYRK1A; CATDS: 1.19408465116969E-2,2220 nM
same,potency estimated from few doses,"PLK4; compound concentrations: 100 nM and 1000 nM (sheet 'Samples'), CATDS: 1.6109346407018599E-2",1120 nM
same,potency estimated from few doses,PRKCD; CATDS: 1.16308056787147E-2,2390 nM
same,potency estimated from few doses,"PRKD2; compound concentrations: 100 nM and 1000 nM (sheet 'Samples'), CATDS: 1.32694977387129E-2",1700 nM
same,potency estimated from few doses,RPS6KA6; CATDS: 1.6792269740451799E-2,1030 nM
O=C1N=C(NCCCc2ccccc2)S/C1=C\c1ccc2ncccc2c1 [RO4493941-000],potency estimated from few doses,DYRK1A; CATDS: 6.8092992761352805E-2,1090 nM
same,potency estimated from few doses,"FLT3; compound concentrations: 100 nM and 1000 nM (sheet 'Samples'), CATDS: 7.0899563785954994E-2",945 nM
c1cnn2ncc(-c3ccnc(Nc4ccc5c(c4)OCCO5)n3)c2c1 [GW806290X],potency estimated from few doses,"CDKL5; compound concentrations: 100 nM and 1000 nM (sheet 'Samples'), CATDS: 7.1122593361459902E-2",94.8 nM
same,potency estimated from few doses,DYRK1A; CATDS: 2.4296257212368499E-2,1020 nM
same,potency estimated from few doses,"FLT3; compound concentrations: 100 nM and 1000 nM (sheet 'Samples'), CATDS: 9.3011022280108296E-2",61.9 nM
same,potency estimated from few doses,"MYLK3; compound concentrations: 100 nM and 1000 nM (sheet 'Samples'), CATDS: 2.0905091895042499E-2",1690 nM
same,potency estimated from few doses,PRKCD; CATDS: 2.1059848271292699E-2,1650 nM
CC(C)Nc1cc(-c2ccc3c(N)n[nH]c3c2)nc(N)n1 [GSK2221681A],potency estimated from few doses,MYLK3; [1],1410 nM
O=C(O)C(F)(F)F.O=c1[nH]ccc2nc(N[C@@H]3CCNC3)nc(Nc3ccc4c(c3)S(=O)(=O)CC4)c12 [GSK2181306A],potency estimated from few doses,"FLT3; compound concentrations: 100 nM and 1000 nM (sheet 'Samples'), CATDS: 8.5928839760778392E-3",1430 nM
same,potency estimated from few doses,"LATS1; compound concentrations: 100 nM and 1000 nM (sheet 'Samples'), CATDS: 9.3348582894500695E-3",1060 nM
same,potency estimated from few doses,"MARK4; compound concentrations: 100 nM and 1000 nM (sheet 'Samples'), CATDS: 1.39607166136132E-2",364 nM
same,potency estimated from few doses,"MYLK3; compound concentrations: 100 nM and 1000 nM (sheet 'Samples'), CATDS: 1.37346756795961E-2",378 nM
same,potency estimated from few doses,"PLK4; compound concentrations: 100 nM and 1000 nM (sheet 'Samples'), CATDS: 1.0301359054319901E-2",780 nM
same,potency estimated from few doses,PRKAA1; CATDS: 1.0186150726121701E-2,806 nM
same,potency estimated from few doses,PRKCD; CATDS: 1.35004304297044E-2,393 nM
same,potency estimated from few doses,PRKCQ,109 nM
same,potency estimated from few doses,"PRKD2; compound concentrations: 100 nM and 1000 nM (sheet 'Samples'), CATDS: 1.40189699777229E-2",361 nM
same,potency estimated from few doses,"PRKD3; compound concentrations: 100 nM and 1000 nM (sheet 'Samples'), CATDS: 1.3161717541215199E-2",416 nM
same,potency estimated from few doses,PTK2B,7.85 nM
same,potency estimated from few doses,PTK2; CATDS: 1.26908044815701E-2,453 nM
same,potency estimated from few doses,RPS6KA6; CATDS: 1.2402205913088901E-2,478 nM
same,potency estimated from few doses,STK10,349 nM
COc1cc(Nc2nccc(-c3cnn4ncccc34)n2)cc(OC)c1 [GW801372X],potency estimated from few doses,"CDKL5; compound concentrations: 100 nM and 1000 nM (sheet 'Samples'), CATDS: 4.3388944669180397E-2",141 nM
same,potency estimated from few doses,DYRK1A; CATDS: 3.9916528669642001E-2,170 nM
same,potency estimated from few doses,"FLT3; compound concentrations: 100 nM and 1000 nM (sheet 'Samples'), CATDS: 0.110722345436643",22.4 nM
same,potency estimated from few doses,PTK2; CATDS: 2.4454982719063802E-2,604 nM
CNCC#Cc1c(F)ccc2c1/C(=C/c1[nH]ccc1OC)C(=O)N2.Cl [RO0281601-001],potency estimated from few doses,"CDKL5; compound concentrations: 100 nM and 1000 nM (sheet 'Samples'), CATDS: 0.30453752260001898",9.43 nM
same,potency estimated from few doses,"FLT3; compound concentrations: 100 nM and 1000 nM (sheet 'Samples'), CATDS: 6.9218069305552701E-2",105 nM
same,potency estimated from few doses,"LATS1; compound concentrations: 100 nM and 1000 nM (sheet 'Samples'), CATDS: 3.7561417632614502E-2",394 nM
same,potency estimated from few doses,"MARK4; compound concentrations: 100 nM and 1000 nM (sheet 'Samples'), CATDS: 2.40121909495257E-2",1380 nM
same,potency estimated from few doses,"MYLK3; compound concentrations: 100 nM and 1000 nM (sheet 'Samples'), CATDS: 6.4458343159200099E-2",121 nM
CC(C)Oc1ccc2c(-c3ccnc(Nc4ccc(N5CCN(C)CC5)cc4)n3)cnn2n1 [GW696155X],potency estimated from few doses,FLT3; [1],479 nM
same,potency estimated from few doses,LATS1; [1],1500 nM
same,potency estimated from few doses,MARK4; [1],1800 nM
same,potency estimated from few doses,PLK4; [1],506 nM
same,potency estimated from few doses,PRKD2; [1],482 nM
same,potency estimated from few doses,PRKD3; [1],1110 nM
NS(=O)(=O)c1ccc(N/N=C2\C(=O)Nc3ccc4ncccc4c32)cc1 [GW305178X],potency estimated from few doses,"CDKL5; compound concentrations: 100 nM and 1000 nM (sheet 'Samples'), CATDS: 5.21381649539812E-2",867 nM
Cl.Nc1nc(-c2ccc3c(c2)C(=Cc2cc(Br)c(O)c(Br)c2)C(=O)N3)cs1 [GW407323A],potency estimated from few doses,"CDKL5; compound concentrations: 100 nM and 1000 nM (sheet 'Samples'), CATDS: 9.5267986760985093E-2",73.7 nM
same,potency estimated from few doses,DYRK1A; CATDS: 7.6450134498411204E-2,110 nM
same,potency estimated from few doses,"MARK4; compound concentrations: 100 nM and 1000 nM (sheet 'Samples'), CATDS: 2.9036597376729201E-2",1630 nM
same,potency estimated from few doses,"MYLK3; compound concentrations: 100 nM and 1000 nM (sheet 'Samples'), CATDS: 0.25523575381679198",17.2 nM
same,potency estimated from few doses,"PRKD2; compound concentrations: 100 nM and 1000 nM (sheet 'Samples'), CATDS: 3.4430997277348899E-2",812 nM
same,potency estimated from few doses,"PRKD3; compound concentrations: 100 nM and 1000 nM (sheet 'Samples'), CATDS: 3.1520603000909302E-2",1130 nM
Cc1cc(NC(=O)c2cccc(NC(=O)/C=C/CN(C)C)c2)ccc1Nc1nccc(-c2cccnc2)n1 [JNK-IN-7],potency estimated from few doses,CDKL5; [1],958 nM
O=C1N=C(NCc2ccccc2Br)S/C1=C\c1ccc2ncccc2c1 [RO4506918-000],potency estimated from few doses,DYRK1A; CATDS: 8.9156542240232201E-2,912 nM
